These results are taken from the supplement of paper PMC7380943.
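Further: compound given one day ahead of doxycycline, which switches on I-SceI endonuclease to cut the chromosomally integrated reporter and create DSBs.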

This experiment relates to CLZ3 (HCA2 human fibroblast dual HR-NHEJ reporter). Description: NHEJ repair efficiency (GFP+ cells) relative to control (log10 fold); higher = more non-homologous end joining. Conditions: 5 µM; doxycycline 0.5 ug/mL.
In the case of `O=C1C[C@@H](c2ccc(O[C@@H]3O[C@H](CO)[C@@H](O)[C@H](O)[C@H]3O)cc2)Oc2cc(O)ccc21` [Liquiritin], the “NHEJ repair efficiency (log10)” value is -0.084. Take `O=c1c(-c2ccc(O[C@@H]3O[C@H](CO)[C@@H](O)[C@H](O)[C@H]3O)cc2)coc2cc(O)cc(O)c12` [Sophoricoside]: the “NHEJ repair efficiency (log10)” value stood at 0.185. `C[C@@H]1[C@H]2[C@H](O[C@@H]3O[C@H](CO)[C@@H](O)[C@H](O)[C@H]3O)OC=C(C(=O)O)[C@H]2C[C@@H]1O` [Loganic Acid]: the “NHEJ repair efficiency (log10)” value was found to be 0.0621. `O=C(O)CC(O)C(=O)O` (stereo not given) [Malic Acid]: the “NHEJ repair efficiency (log10)” value was -0.069. For the compound `C=C1CCC[C@]2(C)C[C@]3(O)OC(=O)C(C)=C3C[C@@H]12` [Atractylenolide Iii], the “NHEJ repair efficiency (log10)” value was found to be 0.00444. `COc1cc(C2Oc3cc([C@H]4Oc5cc(O)cc(O)c5C(=O)[C@@H]4O)ccc3OC2CO)ccc1O` (stereo not given in full) [Silybin (Silymarin)]: the “NHEJ repair efficiency (log10)” value came out at 0.131. Regarding `O=C(/C=C/c1ccc(O)c2c1[C@H](C(=O)O)[C@@H](c1ccc(O)c(O)c1)O2)O[C@H](Cc1ccc(O)c(O)c1)C(=O)O` [Lithospermic acid], the “NHEJ repair efficiency (log10)” value was 0.072. `Cc1cc(=O)c2c(O)c3c(cc2o1)OC(C)(C)[C@@H](O[C@@H]1O[C@H](CO)[C@@H](O)[C@H](O)[C@H]1O)C3` [Sec-O-Glucosylhamaudol]: the “NHEJ repair efficiency (log10)” value was -0.132. For the compound `C[C@@]12C[C@@]3(O)O[C@@H](O1)[C@]1(COC(=O)c4ccccc4)[C@H]3C[C@@]12O[C@@H]1O[C@H](CO)[C@@H](O)[C@H](O)[C@H]1O` [Paeoniflorin], the “NHEJ repair efficiency (log10)” value worked out at 0.122. `C=C1C[C@@]23CC[C@H]4[C@@](C)(CCC[C@@]4(C)C(=O)O[C@@H]4O[C@H](CO)[C@@H](O)[C@H](O)[C@H]4O)[C@@H]2CC[C@]1(O[C@@H]1O[C@H](CO)[C@@H](O)[C@H](O)[C@H]1O)C3` [Rubusoside]: the “NHEJ repair efficiency (log10)” value came out at 0.0726. Turning to `C=C1C(=O)O[C@@H]2/C=C(\C)CC/C=C(\C)CC[C@@H]12` [Costunolide], the “NHEJ repair efficiency (log10)” value was -0.04. The result for `COC(=O)C1=CO[C@@H](O[C@@H]2O[C@H](CO)[C@@H](O)[C@H](O)[C@H]2O)[C@@H]2[C@H](C)O[C@@H](O)C[C@H]12` [Morroniside] reads 0.0778; that for `C=C[C@H]1[C@H](O[C@@H]2O[C@H](CO)[C@@H](O)[C@H](O)[C@H]2O)OC=C(C(=O)OC)[C@H]1CCOC(=O)c1cc(O)c(O)c(O)c1` [Cornuside], 0.0361; that for `COc1cc2oc(=O)ccc2c(OC)c1O` [Fraxinol], 0.0138. Then `O=C(C=Cc1ccc(O)c(O)c1)O[C@H]1[C@H](O)C[C@](O)(C(=O)O)C[C@H]1OC(=O)C=Cc1ccc(O)c(O)c1` [Isochlorogenic Acid C (4,5-Di-O-Caffeoylquinic Acid)], with 0.021; and `O=C(/C=C/c1ccc(O)c(O)c1)O[C@H](C(=O)O)[C@H](OC(=O)/C=C/c1ccc(O)c(O)c1)C(=O)O` [Chicoric Acid], with 0.0111; and `OC[C@H]1O[C@@H](Oc2cc3c(O)cc(O)cc3[o+]c2-c2ccc(O)c(O)c2)[C@H](O)[C@@H](O)[C@@H]1O` [Cyanidin3-o-glucoside], with -0.035.

Turning to `COc1ccc([C@@H]2CC(=O)c3c(O)cc(O[C@@H]4O[C@H](CO[C@@H]5O[C@@H](C)[C@H](O)[C@@H](O)[C@H]5O)[C@@H](O)[C@H](O)[C@H]4O)cc3O2)cc1O` [Hesperidin], the “NHEJ repair efficiency (log10)” value was found to be 0.196. Take `COc1ccc(C=O)c(O)c1` [4-Methoxysalicylaldehyde]: the “NHEJ repair efficiency (log10)” value stood at 0.00827. On to `Oc1cc(O)c2c(c1)O[C@H](c1ccc(O)c(O)c1)[C@H](O)C2` [Epicatechin (EC)], for which the “NHEJ repair efficiency (log10)” value is -0.238. On to `O=C(O)/C=C/c1ccc(O)cc1` [P-Coumaric Acid], for which the “NHEJ repair efficiency (log10)” value amounted to 0.1. In the case of `O=C(O)C1=CO[C@@H](O[C@@H]2O[C@H](CO)[C@@H](O)[C@H](O)[C@H]2O)[C@@H]2C(CO)=CC[C@H]12` [Geniposidic acid], the “NHEJ repair efficiency (log10)” value was -0.068. The result for `CC12CCC(CC1=O)C2(C)C` (stereo not given) [Camphor] reads -0.0599; that for `COC(=O)[C@H](c1ccccc1Cl)N1CCc2sccc2C1` [Clopidogrel bisulfate], 0.138; that for `OCC1=C[C@@H](O)[C@@H]2C=CO[C@@H](O[C@@H]3O[C@H](CO)[C@@H](O)[C@H](O)[C@H]3O)[C@H]12` [Aucubin], 0.0297. As to `CC(C)(O[C@@H]1O[C@H](CO)[C@@H](O)[C@H](O)[C@H]1O)[C@H]1Cc2cc3ccc(=O)oc3cc2O1` [Nodakenin], the “NHEJ repair efficiency (log10)” value is -0.0969. Then `COC(=O)C1=CO[C@@H](O)[C@@H]2C(CO)=CC[C@H]12` [Genipin], with -0.0273; and `O=C1c2c(O)cc(O)cc2OC(c2ccc(O)c(O)c2)C1O` (stereo not given) [Taxifolin], with -0.132; and `COc1cc(C2Oc3cc([C@H]4Oc5cc(O)cc(O)c5C(=O)[C@@H]4O)ccc3OC2CO)ccc1O` (stereo not given in full) [Silymarin Ⅱ], with -0.124. `C=C1CC[C@@H]2[C@](C)(CO)[C@H](O)CC[C@@]2(C)[C@@H]1C/C=C1/C(=O)OC[C@H]1O` [Andrographolide]: the “NHEJ repair efficiency (log10)” value was determined as 0.0511.

In the case of `C/C=C/c1cc(OC)c2c(c1)[C@H](C)[C@@H](c1ccc3c(c1)OCO3)O2` [Licarin B], the “NHEJ repair efficiency (log10)” value is 0.0776. Consider `C=CCc1ccc(OC)c(OC)c1` [Methyleugenol], for which the “NHEJ repair efficiency (log10)” value stood at 0.14. With `COc1cc(O)c2c(=O)c3c(O[C@@H]4O[C@H](CO)[C@@H](O)[C@H](O)[C@H]4O)ccc(O)c3oc2c1` [Swertianolin], the “NHEJ repair efficiency (log10)” value amounted to 0.00276. Take `CC(C)=C1CC[C@@H](C)CC1=O` [Pulegone]: the “NHEJ repair efficiency (log10)” value was found to be 0.114. The result for `C=C1C[C@@]23CC[C@H]4[C@@](C)(CCC[C@@]4(C)C(=O)O[C@@H]4O[C@H](CO)[C@@H](O)[C@H](O)[C@H]4O)[C@@H]2CC[C@]1(O[C@@H]1O[C@H](CO)[C@@H](O)[C@H](O)[C@H]1O[C@@H]1O[C@H](CO)[C@@H](O)[C@H](O)[C@H]1O)C3` [Stevioside] reads 0.149; that for `COc1cc2ccc(=O)oc2c(OC)c1O` [Isofraxidin], -0.0516; that for `CC1(C)CCC2(CO)C(=C3C=CC4C5(C)CCC(OC6OC(COC7OC(CO)C(O)C(O)C7O)C(OC7OC(CO)C(O)C(O)C7O)C(O)C6O)C(C)(CO)C5CCC4(C)C3(C)CC2O)C1` (stereo not given) [Clinopodiside A], -0.0569. Consider `O=C(O)c1ccccc1` [Benzoic Acid], for which the “NHEJ repair efficiency (log10)” value was -0.0219. The result for `CC1(C)CC[C@]2(C(=O)O)CC[C@]3(C)C(=CC[C@@H]4[C@@]5(C)CC[C@H](O)C(C)(C)[C@@H]5CC[C@]43C)[C@@H]2C1` [Oleanolic Acid] reads 0.0316; that for `C[C@H]1[C@H](C)CC[C@]2(C(=O)O[C@@H]3O[C@H](CO[C@@H]4O[C@H](CO)[C@@H](O[C@@H]5O[C@@H](C)[C@H](O)[C@@H](O)[C@H]5O)[C@H](O)[C@H]4O)[C@@H](O)[C@H](O)[C@H]3O)CC[C@]3(C)C(=CC[C@@H]4[C@@]5(C)C[C@@H](O)[C@H](O)[C@@](C)(CO)[C@@H]5[C@H](O)C[C@]43C)[C@H]12` [Madecassoside], 0.0946.
